Pf apPOL inh: Pf-apPOL DNA polymerase inhibition; AID 1794808; actives 0.25% (n = 210,000); inhibition, % at 10 µM; Recombinant Pf-apPOL, molecular beacon fluorescence, 1.5 h
mHTT CaM bind: mHTT-calmodulin interaction abrogation. P42858. AlphaScreen His-mHTT/GST-CaM binding, luminescence. inhibition, % at 15 µM. actives 3.6% (n = 190,000). AID 1671202;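 note: 0% = both proteins with DMSO and 100% = one protein alone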
* = called active by the depositor; i = inactive; x = no result given. Most compounds without a hit are left out; they make up all but 3.6% or so of the library. Cut-off read from the data, not from the text of the source: active = inhibition above about 50%; inactive = the rest.

SMILES	Pf apPOL inh	mHTT CaM bind
COc1cc(CN2CCN(C3CCN(Cc4ccccc4)CC3)CC2)cc(OC)c1O	-2.5	-2.1
COc1ccc(OC)c(Nc2ncc3c(n2)CCN(Cc2cccc(OC)c2OC)C3)c1	-3.4	47.3
Cc1cc(C(=O)O)c(NC(=O)c2ccccc2Cl)s1	-1.7	-4.3
COc1ccccc1NC(=O)c1cn(-c2ccc(C)c(C)c2)c(=O)c2ccccc12	0.5	3.0
Cc1c(F)cccc1NC(=O)c1cnc(-c2ccc(F)cc2)nc1-c1ccncc1	77.4*	12.6
Cc1cccc(C(=O)N2N=C(c3cccc(Br)c3)CC2(O)C(F)(F)F)c1 (configuration not stated)	0.5	19.0
CCSc1ccsc1C1C(C#N)=C(N)N(c2cccc([N+](=O)[O-])c2)C2=C1C(=O)CCC2 (configuration not stated)	-2.9	27.0
O=C(COc1ccc(Cl)cc1)N1CCN(c2nc(CN3CCCCC3)cs2)CC1	-3.3	50.1*
Cc1ccc(C2Nc3ccccc3C(=O)N2c2ccccc2)s1 (configuration not stated)	-14.7	x
COc1cc(OC)c(CNc2ccc3c(c2)CCC3)cc1Br	0.7	85.0*
O=C(Cn1nc2c(c1NC(=O)c1c[nH]c3ccccc13)CSC2)NCCc1ccccc1	0.4	92.9*
CC(=O)Nc1ccccc1/C=C/c1ccc2c(C)ccc(O)c2n1	-5.3	11.9
CCC(=O)N1CCCN(C2=NS(=O)(=O)C(c3ccc(CC)cc3)=C2C)CC1	-1.6	6.3
CC1CCN(CC(=O)N2N=C(c3ccccc3Cl)CC2c2cccn2C)CC1 (configuration not stated)	-3.1	83.6*
COc1cc(C(C[N+](=O)[O-])c2c(C)[nH]c3ccccc23)cc(OC)c1OC (configuration not stated)	6.6	42.2
Cc1nnc(NS(=O)(=O)Cc2ccccc2)s1	55.6*	1.1
CCN(Cc1ccccc1)C(=O)c1cn(CC)c2nc(C)ccc2c1=O	-2.0	-2.0
Brc1ccccc1-c1nnc2n1N=C(c1ccccc1)CS2	-3.6	31.0
Cc1ccc([N+](=O)[O-])cc1NS(=O)(=O)c1ccc(Cl)cc1	-0.6	2.4
COc1ccccc1NC(=O)CC1COc2ccccc2NC1=O (configuration not stated)	0.0	-3.8
O=C(Nc1ccc(C(F)(F)F)cc1)C(NS(=O)(=O)c1cccs1)c1ccccc1 (configuration not stated)	-1.3	84.0*
COc1ccccc1NC(=O)c1c(NC(=O)c2ccccc2Cl)sc2c1CCC2	1.7	-3.8
O=C1C2C3c4ccccc4C(C(=O)O)(c4ccccc43)C2C(=O)N1c1cccc(Br)c1 (configuration not stated)	-5.8	1.0
c1ccc(C2C3=C(CCCC3)Nc3ncnn32)cc1 (configuration not stated)	96.3*	7.0
O=C(NCCCCc1ccccc1)c1cccc(NC(=O)C2CCCC2)c1	-6.3	-12.8
SMILES	Pf apPOL inh	mHTT CaM bind
O=[N+]([O-])c1ccc(N2CCNCC2)cc1NC1C2CC3CC(C2)CC1C3 (configuration not stated)	-0.1	82.2*
CCCC(=O)NC(c1ccccc1OC)c1cc(Cl)c2cccnc2c1O (configuration not stated)	-11.5	51.0*
CCC(=O)NC(c1ccc(Cl)cc1)c1cc(Cl)c2cccnc2c1O (configuration not stated)	6.8	41.0
Cc1ccc(C(=O)Nc2ccc(I)cc2)cc1	-5.6	-0.2
COc1ccc(Nc2nnc(-c3ccc(C)c(S(N)(=O)=O)c3)c3ccccc23)cc1C(N)=O	-6.0	53.6*
COc1ccc(CNC(=O)c2cc3c(n2C)CCN(Cc2ccc(F)cc2)C3)cc1	-3.3	30.6
Cc1cc(C)nc(SCCCCSc2nc(C)cc(C)n2)n1	-5.9	-7.0
COc1ccc(CNC(=O)Cc2nnc(-c3ccc(C)cc3)o2)cc1OC	-4.3	-1.7
CC(C)CNC(=O)C1Cc2ccccc2N2CCN(c3ncccn3)CC12 (configuration not stated)	-3.1	0.4
O=C(c1ccccc1)N1CCCC2(CC(c3cccnc3)=CO2)C1 (configuration not stated)	-9.9	97.0*
CC1=C(C(=O)Nc2ccccn2)C(c2ccccc2)C2=C(CCCC2=O)N1 (configuration not stated)	51.9*	-1.0
COc1cccc(C(=O)NC(c2ccco2)c2cc(Cl)c3cccnc3c2O)c1 (configuration not stated)	1.3	80.1*
O=C(Nc1ccccc1F)c1cnc(-c2ccccc2)nc1-c1ccncc1	-1.6	-12.2
COc1cccc(/C=c2\sc3n(c2=O)CN(c2cccc([N+](=O)[O-])c2)CN=3)c1	-4.3	7.0
CCn1ccc2sc(C)c(C(=O)N3CCN(c4ccccc4F)CC3)c2c1=O	-3.7	40.9
c1cc(-c2nc3ccccc3[nH]2)nc(-c2nc3ccccc3[nH]2)c1	24.1	78.2*
O=C1CCCC2=C1C(c1ccc(Br)cc1)n1nc(-c3ccco3)nc1N2 (configuration not stated)	0.9	84.2*
Cn1c(C(=O)N2CCN(c3ccccc3)CC2)cc2c1CCN(Cc1cccc(F)c1)C2	-7.1	65.6*
CSCCC(C)(O)CNC(=O)C=Cc1ccco1 (configuration not stated)	0.9	0.4
O=[N+]([O-])c1ccc(-c2nc(NCC3CCCO3)c3ccccc3n2)cc1 (configuration not stated)	-2.1	12.0
COc1ccccc1-c1noc(C2CCCN2C(=O)c2ccc(C#N)cc2F)n1 (configuration not stated)	2.2	-3.7
CC(=O)c1ccc(S(=O)(=O)N2CCCC(C)(C(=O)NCc3ccc(F)cc3)C2)cc1 (configuration not stated)	1.7	6.3
Cc1ccc(-n2ncc3c(N4CCOCC4)ncnc32)c(C)c1	-3.3	56.0*
O=C(Nc1ccc(N2CCCN(Cc3cc(F)cc(F)c3)C2=O)cc1)C1CCCC1	-0.9	2.0
CCS(=O)(=O)Nc1cccc(N2CCCN(Cc3ccc(C)cc3)C2=O)c1	-4.4	14.6
SMILES	Pf apPOL inh	mHTT CaM bind
CC(C)C(=O)N1N=C(c2ccc([N+](=O)[O-])cc2)CC1(O)C(F)(F)F (configuration not stated)	-3.2	0.0
CCOC(=O)C1CCN(CC(O)COc2cccc(OC)c2)CC1 (configuration not stated)	2.8	-1.5
C=CCN1C(=O)/C(=C/c2ccccc2O)SC1=Nc1ccccc1	-5.9	49.0
O=C(NC(c1ccccc1)c1ccccc1)c1ccccn1	7.7	-19.8
CN(C)CCCNC(=O)c1ccc(/C=N/O)[n+](C)c1	0.9	i
CC(C)N(Cc1c[nH]c2ccccc12)C(=O)Nc1ccc(Cl)c(Cl)c1	-16.0	68.0*
CC(=O)Nc1ccc(NC(=O)CCc2c[nH]c3ccccc23)cc1	-9.4	10.0
CN(C)CCN(C(=O)CN1C(=O)c2ccccc2C1=O)c1nc2ccc(Cl)cc2s1	-5.3	84.0*
Cc1ccc(C)c(S(=O)(=O)NC(C)C(=O)Nc2ccccc2F)c1 (configuration not stated)	-3.4	-6.1
COc1ccccc1-c1cc(C(=O)O)c2ccccc2n1	-3.3	3.5
Cc1cccc(CN2CCN(C3CCN(C(=O)NCCC(C)C)CC3)C2=O)c1	-4.6	14.6
CCN1CCc2c(sc(NC(=O)Nc3ccc(Cl)c(Cl)c3)c2C(N)=O)C1	-0.4	84.6*
O=C(O)C1CC(=O)N(Cc2ccc(Cl)cc2)C(=Nc2ccc(Cl)cc2)S1 (configuration not stated)	-13.1	27.0

Compound activity deposited in PubChem BioAssay by University of Kansas High Throughput Screening Laboratory.
